Source: PubChem (several laboratories)
PP1 inh: counter-screen for PP5 inhibitors: inhibitors of human PP1-alpha | AID 2235 | inhibition, % at 6.7 µM | hit rate 0.9% among 320,000 | P62136 | purified PP1alpha, OMFP fluorescence;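 active = inhibition above the mean inhibition of all tested compounds plus 3 SD, computed separately for each screening campaign, cut at about 15% in these data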
H9c2 protect: protects H9c2 cardiomyocytes from peroxide injury; H2O2 injury protection, ATPLite, 2 h; protection from H2O2 cell death, % at 20 µM; hit rate 0.63% among 360,000; AID 588492;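 active = compounds giving at least 50% protection of heart cells from peroxide-induced death in the single-dose screen, raw or plate-pattern-corrected value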;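 also: 0% = DMSO wells with peroxide and 100% = DMSO wells without peroxide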
ATG4B inhibitor: ATG4B (human) cysteine protease inhibition; ATG4B cleavage of LC3-PLA2, NBD-HPC fluorescence, 1 h; inhibition, % at 8.33 µM; AID 504462; Q9Y4P1; hit rate 0.51% among 340,000; in the data active = inhibition above about 40%
Target sequence (Q9Y4P1 whole entry, looked up): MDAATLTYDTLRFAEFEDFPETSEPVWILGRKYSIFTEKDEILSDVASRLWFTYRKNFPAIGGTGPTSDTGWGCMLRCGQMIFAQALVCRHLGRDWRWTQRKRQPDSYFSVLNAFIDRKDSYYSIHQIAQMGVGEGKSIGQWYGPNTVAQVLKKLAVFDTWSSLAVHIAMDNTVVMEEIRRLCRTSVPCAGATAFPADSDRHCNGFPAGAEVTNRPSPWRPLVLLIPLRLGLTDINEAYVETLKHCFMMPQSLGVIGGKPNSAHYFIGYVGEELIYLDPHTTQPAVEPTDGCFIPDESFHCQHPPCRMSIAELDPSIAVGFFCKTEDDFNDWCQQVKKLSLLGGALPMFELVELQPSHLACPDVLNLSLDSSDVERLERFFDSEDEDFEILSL
PP5 primary: PP5 (human) phosphatase inhibition; hit rate 0.18% among 320,000; AID 1987; inhibition, % at 6.7 µM; purified PP5c, OMFP substrate fluorescence; P53041;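 active = inhibition above the campaign's mean inhibition across all tested compounds plus 3 SD, cut at about 9.5% in these data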;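 also: 0% = DMSO only and 100% = 100 µM cantharidin control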
PP1 confirm: confirmation of human PP1 phosphatase inhibitors | shares compounds with PP1 inh | purified PP1alpha, OMFP substrate fluorescence | inhibition, % at 6.7 µM | hit rate 52% among 1,900 | AID 2358;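 active = mean PP1 inhibition above a set limit taken from the earlier primary screen, cut at about 15% in these data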
PP5 counter: counter-screen for PP1 inhibitors: human PP5 phosphatase inhibition; shares compounds with PP1 inh; purified PP5c, OMFP fluorescence; inhibition, % at 6.7 µM; hit rate 4% among 1,900;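 active = mean PP5 inhibition over triplicate wells above about 9.5% taken from the earlier PP1 screen, limit read from the data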
ATG4B conf: ATG4B (human) inhibition, single-dose confirmed; shares compounds with ATG4B inhibitor; ATG4B protease fluorescent substrate cleavage assay; inhibition, % at 8.33 µM; hit rate 92% among 320; in the data active = inhibition above about 39%
PLA2 counter: counter-screen for ATG4B inhibitors: human phospholipase A2. hit rate 66% among 1,600. shares compounds with ATG4B inhibitor. AID 588402. inhibition, % at 8.33 µM. purified PLA2, NBD-C6-HPC fluorescence, 45 min; in the data active = inhibition above about 50%
Target sequence (P04054 whole entry, looked up): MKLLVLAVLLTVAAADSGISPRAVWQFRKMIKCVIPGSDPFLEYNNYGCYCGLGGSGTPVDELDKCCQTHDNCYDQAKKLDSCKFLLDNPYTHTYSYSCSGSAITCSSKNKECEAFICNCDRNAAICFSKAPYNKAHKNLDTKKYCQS
An asterisk follows results filed as active. Only some compounds are listed: those with a hit (about 1.9% of all), similar ones and a draw of the others.

Results for COc1ccc2c(c1)C(c1ccc(C)o1)=NNC(c1ccccc1)=N2 ?
PP1 inh: 0; H9c2 protect: 13; ATG4B inhibitor: 42*; PP5 primary: 4; ATG4B conf: 69*; PLA2 counter: 42

Results for O=C(CCC1CCCC1)Nc1ccccc1-c1ccccc1 ?
PP1 inh: 3; H9c2 protect: 3; ATG4B inhibitor: 45*; PP5 primary: 1; PLA2 counter: 50*

Results for COc1ccc(NS(=O)(=O)c2ccc(OCC(=O)N3CCOCC3)cc2)cc1Cl ?
PP1 inh: 2; H9c2 protect: -6; ATG4B inhibitor: -2; PP5 primary: 0

What do the screens show for `O=C(NCc1ccc(C(F)(F)F)cc1)C12CN(Cc3ccccc3)CC1C(c1cccc([N+](=O)[O-])c1)=NO2` (centres undefined)?
PP1 inh: 10; H9c2 protect: 0; ATG4B inhibitor: -12; PP5 primary: 7

Results for CCC(=O)NC(c1cc(Cl)c2cccnc2c1O)C1CC1 (centres undefined) ?
PP1 inh: 0; H9c2 protect: 33; ATG4B inhibitor: 6; PP5 primary: -1

Results for C#CCOCCOCCOCCNc1nc(N2CCN(C(=O)CCCCCCCCCCNC(=O)[C@H](CCCCN)n3cc(C)nn3)CC2)nc(N2CCN(C(=O)CCCCCCCCCCNC(=O)[C@H](CCCN=C(N)N)n3cc(C[C@@H](C)CC)nn3)CC2)n1 ?
PP1 inh: 53*; ATG4B inhibitor: 69*; PP5 primary: 5; PP1 confirm: 50*; PP5 counter: 0; PLA2 counter: 70*

What do the screens show for `c1ccc(CN2CCN(C(c3ccccc3)c3ccccc3)CC2)cc1`?
PP1 inh: 7; H9c2 protect: -9; ATG4B inhibitor: -4; PP5 primary: 3

Results for O=C(Nc1ccc2c(c1)OCCO2)C(c1ccnc2ccccc12)N1CCN(C/C=C/c2ccccc2)CC1 (centres undefined) ?
H9c2 protect: -1

What do the screens show for `Cc1ccc(C(=O)NNC(=O)c2ccccc2O)cc1S(=O)(=O)N1CCCCC1`?
PP1 inh: 3; H9c2 protect: 36; ATG4B inhibitor: 0; PP5 primary: -1

Results for CC(C)c1ccccc1NC(=O)COC(=O)c1c2c(nc3ccccc13)CCN(Cc1ccccc1)C2 ?
PP1 inh: 10; H9c2 protect: 66*; ATG4B inhibitor: 46*; PP5 primary: 2; PLA2 counter: 58*

How did CC(C)(C)OC(=O)C[C@H]1C/C=C\C[C@H](CC(=O)N[C@H](CO)Cc2ccccc2)C(=O)N2CCC[C@H]2COC1=O do in these assays?
H9c2 protect: 20; ATG4B inhibitor: -1

How did COc1ccc(C)cc1S(=O)(=O)N(CC(=O)Nc1cc([N+](=O)[O-])ccc1C)c1ccc(C)c(C)c1 do in these assays?
PP1 inh: 2; H9c2 protect: -1; ATG4B inhibitor: 77*; PP5 primary: 4; PLA2 counter: 87*

What do the screens show for `COC(=O)c1cc(C)nc2c1C(=O)C(=O)C=C2N1CCOCC1`?
PP1 inh: 16*; H9c2 protect: -10; ATG4B inhibitor: 75*; PP5 primary: 7; ATG4B conf: 32; PLA2 counter: -12

How did CC(C)N(Cc1ccccc1)C(=O)COC(=O)c1ccc(O)cc1 do in these assays?
PP1 inh: -1; H9c2 protect: 4; ATG4B inhibitor: -31; PP5 primary: 1

Results for Cc1ccc(NC(=S)NCc2ccc(Cl)cc2)c(OC(F)F)c1 ?
PP1 inh: 3; H9c2 protect: -3; ATG4B inhibitor: 47*; PP5 primary: 2; PLA2 counter: 55*

How did Cc1cc(C)nc(SCC(=O)c2ccc(F)cc2)n1 do in these assays?
PP1 inh: 0; H9c2 protect: 8; ATG4B inhibitor: 0; PP5 primary: 2

Results for Cc1cc(NCc2ccc(F)cc2Cl)n2nnnc2n1 ?
PP1 inh: 7; H9c2 protect: -2; ATG4B inhibitor: 48*; PP5 primary: -3; ATG4B conf: 70*; PLA2 counter: 48

What do the screens show for `Cc1sc(NC(=O)C2C3CCC(O3)C2C(=O)O)nc1-c1ccc(CC(C)C)cc1` (centres undefined)?
PP1 inh: 78*; H9c2 protect: -4; ATG4B inhibitor: 56*; PP5 primary: 79*; PP1 confirm: 35*; PP5 counter: 38*; PLA2 counter: 69*

Results for O=C(O)/C=C/c1ccccc1Oc1ccc(Cl)cc1Cl ?
PP1 inh: -1; H9c2 protect: -3; ATG4B inhibitor: 41*; PP5 primary: 0; ATG4B conf: 68*; PLA2 counter: 11

How did CCCCCCCCCCCCCCCC[N+](C)(C)CCN(Cc1ccc(OC)cc1)c1ncccn1 do in these assays?
PP1 inh: 69*; H9c2 protect: -47; ATG4B inhibitor: 67*; PP5 primary: 11*; PP1 confirm: 35*; PP5 counter: 7; PLA2 counter: 61*

What do the screens show for `Cc1cccc(C)c1-n1cccc1/C=C1\SC(=S)N(c2cccc(C(=O)O)c2)C1=O`?
PP1 inh: 22*; H9c2 protect: -10; ATG4B inhibitor: 91*; PP5 primary: 4; PP1 confirm: 23*; PP5 counter: 4; PLA2 counter: 85*

How did CC(Sc1nnnn1C)C(=O)Nc1nc(-c2ccc(F)c(F)c2)cs1 (centres undefined) do in these assays?
PP1 inh: 0; H9c2 protect: -3; ATG4B inhibitor: -16; PP5 primary: 2

What do the screens show for `COc1ccc(-c2csc(NC(=O)C3=NN(c4ccccc4)C(=O)CC3)n2)cc1`?
PP1 inh: 4; H9c2 protect: 22; ATG4B inhibitor: -7; PP5 primary: 4

What do the screens show for `O=C(O)CSc1nc2sc3c(c2c(=O)n1-c1ccccc1)CCC3`?
PP1 inh: -1; H9c2 protect: 5; ATG4B inhibitor: 5; PP5 primary: -1

Results for COc1ccc(CNC(=O)COC(=O)c2[nH]c(C)c(C(C)=O)c2C)cc1OC ?
PP1 inh: -3; H9c2 protect: 1; ATG4B inhibitor: 4; PP5 primary: 2

How did Cc1ccc(-c2cc3nc(C)cc(N4CCN(C(=O)c5ccoc5)CC4)n3n2)cc1 do in these assays?
H9c2 protect: 1

How did C/C(=N\NC(=O)c1nnn(-c2nonc2N)c1CN(C)c1ccccc1)c1ccc(O)cc1 do in these assays?
PP1 inh: 4; H9c2 protect: 2; ATG4B inhibitor: -3; PP5 primary: 3

What do the screens show for `Cc1ccc(C2C(/C=C3/SC(=S)NC3=O)=C(c3cccs3)Oc3ccccc32)cc1` (centres undefined)?
PP1 inh: 31*; H9c2 protect: -27; ATG4B inhibitor: 57*; PP5 primary: 3; PP1 confirm: 22*; PP5 counter: -6; PLA2 counter: 55*
